From PubChem BioAssay (NCI)
The panel holds about 83,000 compounds, 20% with a hit somewhere; the sample as a whole holds those more often.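 In brief: 96-well plates, 48 h treatment, single concentration, percent growth endpoint.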 Activity calls are given as the source filed them. The calls were made as follows: active = growth percent below 10; inactive = the rest.

Tested on: HCT-15 colon
Test: NCI-60 one-dose screen, 48 h (100 = growth as untreated, 0 = no growth, -100 = all killed)
Conditions: 10 µM unless noted

| SMILES | growth |
| --- | --- |
| C=C1C(=O)O[C@H]2[C@H]1CC/C(COC(=O)c1cn(C)c3ccccc13)=C\CC[C@@]1(C)O[C@@H]21 | -44.9% (active) |
| CCOCCc1c(O)nc(SC)[nH]c1=O | 98.2% (inactive) |
| COc1ccccc1N1CCN(CCCOc2ccc(C(=O)/C=C3/C(=O)Nc4ccccc43)cc2)CC1 | 74.7% (inactive) |
| O=C(CCl)N1CCCc2ccccc21 | 99.8% (inactive) |
| C#C[C@@]1(O)[C@@H](CO)O[C@@H](n2cc(Br)c3c(N)ncnc32)[C@@H]1O | 2.93% (active) |
| COc1ccc(C(=O)c2cc(F)c(F)c(OC)c2F)cc1OC(=O)CCl | 26.4% (inactive) |
| Cc1ccccc1NC(=O)c1sc2nc(C)c(C(C)O)cc2c1N (stereo not drawn) | 35.3% (inactive) |
| OCCNc1nc(NCCO)nc(Nc2ccc(C3=NN(c4cc(Cl)cc(Cl)c4)C(c4ccc(Cl)cc4)C3)cc2)n1 (stereo not drawn) | 5.12% (active) |
| COc1ccc(NC(=O)c2sc3nc(C)c(C(C)=O)cc3c2N)cc1 | 91.6% (inactive) |
| Cc1ccc(-c2nc(C#N)c(S(=O)(=O)N(C)CCO)o2)cc1 | 37.6% (inactive) |
| O=C(CSC(=S)N1CCCCC1)Nc1ccccc1 | 99.1% (inactive) |
| COc1cc2c(cc1OC)C(Sc1ccc(Cl)cc1)c1c(nc(N)c(C#N)c1N)O2 (stereo not drawn) | -66.2% (active) |
| COC(=O)c1cncc(C(=O)Nc2ccc(-n3cnc4ccccc43)cc2)c1 | 100% (inactive) |
| O=C(/C(=C/c1ccc([N+](=O)[O-])cc1)SCc1ccc(Cl)cc1)c1ccc(F)cc1 | -16.5% (active) |
| CCOC(=O)c1c(-c2ccc(O)cc2)c(C#N)c2c(C#N)c(N)nn2c1N | 76% (inactive) |
| COc1cc(C2=NN(C(C)=O)C(c3cccc(Nc4ccnc5cc(C(F)(F)F)ccc45)c3)C2)cc(OC)c1OC (stereo not drawn) | 39.9% (inactive) |
| CC(=O)OC[C@]12CC[C@@H](c3cn(Cc4ccc(Cn5cc([C@@H]6CC[C@]7(COC(C)=O)CC[C@]8(C)[C@H](CC[C@@H]9[C@@]%10(C)CC[C@H](OC(C)=O)C(C)(C)[C@@H]%10CC[C@]98C)[C@@H]67)nn5)cc4)nn3)[C@@H]1[C@H]1CC[C@@H]3[C@@]4(C)CC[C@H](OC(C)=O)C(C)(C)[C@@H]4CC[C@@]3(C)[C@]1(C)CC2 | 102% (inactive) |

| SMILES | growth |
| --- | --- |
| COc1ccc(/C=C/C(=O)Nc2ncnc3nc[nH]c23)cc1 | 92.2% (inactive) |
| COC(=O)c1ccc2c(c1)NC(=O)[C@@H]1CCCN21 | 96.6% (inactive) |
| COc1cc(NC(=O)COc2cc(C)nc3ccc(OC)cc23)cc(OC)c1 | 90.9% (inactive) |
| CCOC(=O)c1ccc(Nc2ncnc3ccc(NC(=O)c4ccccc4)cc23)cc1 | 78.3% (inactive) |
| CCN(CC)CC#CCOC(=O)[C@]1(C)CCC[C@]2(C)[C@H]3C[C@H]4C(C(C)C)=C[C@]3(CC[C@H]21)[C@@H]1C(=O)CCC(=O)[C@@H]14 | 42.7% (inactive) |
| N#Cc1c(-c2ccc(F)cc2)nc(N/N=C/c2c[nH]c3ccccc23)nc1N1CCOCC1 | 8.42% (active) |
| CN1CCN(CC#CCOC(=O)CNC(=O)[C@]23CCC(C)(C)C[C@H]2C2=CC[C@@H]4[C@@]5(C)CC[C@H](O)C(C)(C)[C@@H]5CC[C@@]4(C)[C@]2(C)CC3)CC1 | 77% (inactive) |
| Nc1c(C(=O)Nc2cccc3ccccc23)sc2nc3c(cc12)COCC3 | 32.2% (inactive) |
| C#CCOC(=O)[C@]1(C)CCC[C@]2(C)[C@H]3C[C@H]4C(C(C)C)=C[C@]3(CC[C@H]21)[C@@H]1C(=O)CCC(=O)[C@@H]14 | 92.6% (inactive) |
| COC(=O)c1nc(-c2ccccc2)oc1S(=O)(=O)n1nc(-c2ccccc2)cc1N | 63.6% (inactive) |
| Cn1c2ccccc2c2c(OC(=O)c3ccccc3)c3c(nc21)-c1ccccc1C3 | 105% (inactive) |
| COc1ccc(-c2cc(-c3nnc(SCC(=O)Nc4ccc(/C(C)=N\O)cc4)o3)c3ccccc3n2)cc1 | 100% (inactive) |
| COc1ccc(C2CC(c3ccc(OC)cc3O)=NN2c2ccc(S(N)(=O)=O)cc2)cc1 (stereo not drawn) | 33.6% (inactive) |
| CC(=O)c1ccc(NC(=O)CSc2nnc(-c3cc(-c4ccc(Cl)cc4)nc4ccccc34)o2)cc1 | 76.9% (inactive) |
| CCOC(=O)c1c(C)nc2c(c1N)/C(=C/c1cccs1)C(=O)N2Cc1ccccc1 | 19.5% (inactive) |
| CN(C)[C@@H]1C(=O)C(C(N)=O)=C(O)[C@@]2(O)C(=O)C3=C(O)c4c(O)cc(CN5CCc6ccccc6C5)c(Cl)c4C[C@H]3C[C@@H]12 | -75.1% (active) |
